Some test systems named below: HCT-15 colon; HT29 colon; SNB-75 CNS; SNB-19 CNS; U251 CNS; PC-3 prostate; SK-MEL-5 melanoma; UACC-62 melanoma; LOX IMVI melanoma; SK-MEL-28 melanoma; SK-MEL-2 melanoma; EKVX NSCLC; SN12C renal; UO-31 renal; TK-10 renal; ACHN renal; CAKI-1 renal; A498 renal; CCRF-CEM leukemia; MOLT-4 leukemia.
What all share (assay): NCI-60 one-dose screen, 48 h (100 = growth as untreated, 0 = no growth, -100 = all killed)
Details in all cases: 10 µM unless noted

The structures appear in SMILES notation. “And” between values parts separate entries of the source, which are not always exact repeats. Equal values may be shown once. Compounds without any hit were thinned out: in the full panel of roughly 83,000, 20% have a hit.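 Treatment: one concentration, 48 hours, 96-well format. Scoring: percent growth, with anything below 10 considered active.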 The source made the active and inactive calls.

For `N#CC1=C(N)Oc2c(sc3c(Br)cccc23)C1c1ccccn1` (stereo unspecified), the growth is 28.5% (inactive) with HCT-15 colon; 10.6% (inactive) in the assay on HT29 colon; 61.2% (inactive) in the assay on SNB-75 CNS; 48.4% (inactive) in the assay with SNB-19 CNS; 36.5% (inactive) in the assay with U251 CNS; 40.6% (inactive) in the assay on PC-3 prostate. Further, the growth in the assay with SK-MEL-5 melanoma is 40.8% (inactive); with UACC-62 melanoma it was 18.3% (inactive); in the assay on LOX IMVI melanoma, 38.7% (inactive); with SK-MEL-28 melanoma it was 65.3% (inactive); in the assay with SK-MEL-2 melanoma, 2.4% (active); in the assay on EKVX NSCLC, 53.4% (inactive). Besides, the growth in the assay on SN12C renal was 43.9% (inactive); in the assay with UO-31 renal it was 46.7% (inactive); in the assay on TK-10 renal, 64.6% (inactive); with ACHN renal, 47.3% (inactive); in the assay with CAKI-1 renal it was 87.4% (inactive); with A498 renal, 37.9% (inactive). For the same compound, the growth in the assay with CCRF-CEM leukemia is 22.1% (inactive); in the assay on MOLT-4 leukemia, 28.9% (inactive).
As for `O=C1CCCCN1CCCCC#Cc1cccc(C#Cc2cccnc2)c1`, the growth in the assay with HCT-15 colon was 44.7% (inactive); with HT29 colon it was 86.5% (inactive); in the assay with SNB-75 CNS, 79.5% (inactive); with SNB-19 CNS it was 78.3% (inactive); with U251 CNS, 72.4% (inactive); in the assay on PC-3 prostate it was 61.5% (inactive). The growth in the assay with SK-MEL-5 melanoma was 62.6% (inactive); in the assay with UACC-62 melanoma, 36.3% (inactive); in the assay on LOX IMVI melanoma it was 95.8% (inactive); in the assay on SK-MEL-28 melanoma it was 107% (inactive); in the assay on SK-MEL-2 melanoma, 96.4% (inactive); in the assay on EKVX NSCLC it was 93.9% (inactive). Also, the growth with SN12C renal was 90.3% (inactive); with UO-31 renal, 59.1% (inactive); in the assay with TK-10 renal, 229% (inactive); with ACHN renal it was 101% (inactive); in the assay on CAKI-1 renal it was 84.4% (inactive); in the assay with A498 renal it was 84.3% (inactive). Moreover, the growth in the assay with CCRF-CEM leukemia was -23% (active); in the assay with MOLT-4 leukemia, -49.9% (active).
As for `Cc1ccc2nc3ccccc3c(NCc3ccc(Cl)cc3)c2c1`, the growth in the assay with HCT-15 colon is 14.5% (inactive); in the assay on HT29 colon it was 5.35% (active); in the assay on SNB-75 CNS, 66.5% (inactive); in the assay on SNB-19 CNS, 50.3% (inactive); in the assay with U251 CNS, 25.1% (inactive); in the assay with PC-3 prostate, 39.1% (inactive). Further, the growth in the assay on SK-MEL-5 melanoma is 54% (inactive); in the assay on UACC-62 melanoma, 74% (inactive); with LOX IMVI melanoma, -57.1% (active); in the assay on SK-MEL-28 melanoma, 75.5% (inactive); in the assay with SK-MEL-2 melanoma it was 102% (inactive); in the assay on EKVX NSCLC it was 55.4% (inactive). For the same compound, the growth in the assay with SN12C renal is 39.6% (inactive); in the assay on UO-31 renal, 24.5% (inactive); in the assay on TK-10 renal it was 82.4% (inactive); in the assay on ACHN renal it was 33.3% (inactive); in the assay on CAKI-1 renal, 45.7% (inactive); with CCRF-CEM leukemia it was 18.2% (inactive). The growth with MOLT-4 leukemia was 0.0972% (active).
For the compound `CCCCCCNC(=O)Oc1ccc(/C(=C(/CC)Cc2ccccc2)c2ccc(OCCCN(C)C)cc2)cc1`, the growth in the assay on HCT-15 colon is 14.7% (inactive); in the assay on HT29 colon it was 18.9% (inactive); in the assay on SNB-75 CNS, 68.4% (inactive); in the assay with SNB-19 CNS, 88.3% (inactive); in the assay on U251 CNS, 60.4% (inactive); in the assay on PC-3 prostate, 73.2% (inactive). Also, the growth is 87.7% (inactive) with SK-MEL-5 melanoma; 94.9% (inactive) in the assay with UACC-62 melanoma; -15% (active) with LOX IMVI melanoma; 101% (inactive) with SK-MEL-28 melanoma; 106% (inactive) with SK-MEL-2 melanoma; 89.2% (inactive) in the assay on EKVX NSCLC. For the same compound, the growth with SN12C renal was 87.1% (inactive); in the assay on UO-31 renal, 59% (inactive); in the assay on TK-10 renal it was 82.2% (inactive); in the assay with ACHN renal, 100% (inactive); in the assay on CAKI-1 renal, 89.6% (inactive); in the assay on CCRF-CEM leukemia, 69.4% (inactive). In the assay on MOLT-4 leukemia, the growth was 67.1% (inactive).
Regarding `O=C1C=CC(=O)N1c1ccc2ccccc2c1`, the growth with HCT-15 colon was 56.3% (inactive) and 91.1% (inactive); in the assay on HT29 colon, -42.9% (active) and 32.6% (inactive); in the assay with SNB-75 CNS, 88.9% (inactive) and 105% (inactive); with SNB-19 CNS it was 103% (inactive) and 107% (inactive); in the assay with U251 CNS, 95.9% (inactive) and 96.5% (inactive); with PC-3 prostate, 91% (inactive) and 90% (inactive). Besides, the growth is 106% (inactive) and 102% (inactive) in the assay on SK-MEL-5 melanoma; 98.8% (inactive) and 93.6% (inactive) with UACC-62 melanoma; 91.6% (inactive) and 77.6% (inactive) in the assay on LOX IMVI melanoma; 110% (inactive) and 116% (inactive) with SK-MEL-28 melanoma; 98.2% (inactive) and 101% (inactive) with SK-MEL-2 melanoma; 112% (inactive) and 95% (inactive) in the assay with EKVX NSCLC. Further, the growth in the assay with SN12C renal was 99.3% (inactive) and 91.1% (inactive); with UO-31 renal, 68.3% (inactive) and 72.8% (inactive); in the assay with TK-10 renal, 96.2% (inactive) and 36.7% (inactive); in the assay with CAKI-1 renal, 53.7% (inactive) and 83% (inactive); in the assay with A498 renal it was 101% (inactive); with CCRF-CEM leukemia, 41.3% (inactive) and 33.4% (inactive). Further, the growth in the assay with MOLT-4 leukemia was 49.7% (inactive) and 37.1% (inactive).
With `COc1cc(Nc2nc3ccccc3cc2C(=O)Nc2ccc(F)c(F)c2)cc(OC)c1OC`, the growth is 13.5% (inactive) in the assay with HCT-15 colon; 28.5% (inactive) in the assay with HT29 colon; 45.4% (inactive) in the assay with SNB-75 CNS; 25.3% (inactive) in the assay on SNB-19 CNS; 19.1% (inactive) in the assay with U251 CNS; 10.7% (inactive) in the assay on PC-3 prostate. Further, the growth with SK-MEL-5 melanoma was 13.8% (inactive); in the assay on UACC-62 melanoma it was 12.9% (inactive); in the assay with LOX IMVI melanoma, 17.6% (inactive); in the assay on SK-MEL-28 melanoma it was 35.7% (inactive); in the assay on SK-MEL-2 melanoma, 48.2% (inactive); with EKVX NSCLC, 30% (inactive). The growth in the assay with SN12C renal is 12.5% (inactive); in the assay on UO-31 renal, 21.8% (inactive); in the assay on TK-10 renal, 47.8% (inactive); with ACHN renal it was 5.68% (active); with CAKI-1 renal, 46.5% (inactive); with CCRF-CEM leukemia, 24.7% (inactive). Besides, in the assay with MOLT-4 leukemia, the growth is 14.2% (inactive).

The values above are taken from PubChem BioAssay (NCI).
